Laboratory results published in PubChem BioAssay (EPA / NIEHS).
Values joined by “and” are separate entries in the source; they are usually repeats but may differ in a detail not shown here. Equal values may be shown once. More than one record can exist for a structure, and the calls need not agree. Active and inactive are the calls of the source. The calls were made as follows: active = hit-call score of the fitted dose curve at least 0.9, where 1 is the maximum; inactive = score below 0.9.

read-out: Matrix Metallopeptidase 1 (MMP1), MMP1 (gene 4312); assay: BSK_BE3C_MMP1: BioMAP Diversity Plus: BE3C Assay for Matrix Metallopeptidase 1 (MMP1) Biomarker Activity (AID 2283024); conditions: primary human bronchial epithelial cells; actives raise or lower the signal
Protocol: BSK_BE3C is a cell-based, multiplexed-readout assay that uses bronchial epithelial cell, a human lung primary cell, with measurements taken at 24 hours after chemical dosing in a 96-well plate.BSK_BE3C_MMP1 is an assay component measured in the BSK_BE3C assay. It measures MMP-1 antibody related to regulation of gene expression using ELISA technology.Data from the assay component BSK_BE3C_MMP1 was analyzed into 1 assay endpoint. This assay endpoint, BSK_BE3C_MMP1, was analyzed with bidirectional fitting relative to DMSO as the negative control and baseline of activity. Using a type of binding reporter, gain or loss-of-signal activity can be used to understand changes in the signaling as they relate to the gene MMP1. Furthermore, this assay endpoint can be referred to as a primary readout, because this assay has produced multiple assay endpoints where this one serves a signaling function. To generalize the intended target to other relatable targets, this assay endpoint is annotated to the protease intended target family, where the subfamily is matrix metalloproteinase.
The levels of cell surface (or secreted, indicated by the prefix "s") biomarker endpoints were measured by ELISA. Overt cytotoxicity to cells in confluent adherent cultures (all systems other than the BT system) was assessed by measuring total protein levels using sulforhodamine B (SRB) staining in parallel cultures at the time of biomarker measurements, indicated as SRB endpoints. For proliferation assays for adherent cell types, individual cell types are cultured at sub-confluence and relative cell numbers quantified by SRB staining at time points optimized for each system (48 h: 3C and CASM3C systems; 72 h: BT and HDF3CGF systems; 96 h: SAg system). SRB was performed by staining cells with 0.1% SRB after fixation with 10% TCA and reading wells at 560 nm.Viability and proliferation of PBMC (T cells) was quantified by Alamar Blue reduction for the SAg and BT systems. For PBMC viability (referred to as PBMC Cytotoxicity within the assay endpoint names), cells were plated (75,000/well in a 96-well plate) and then chemical samples added for 1 h before addition of activators, SEB and TSST-1 (20 ng/mL final concentration each). Cells were incubated for 90 h. Then, Alamar Blue (20 uL/well) (Invitrogen, Cat DAL1100) was added for 6 h, and the plates were read with a fluorescence microplate reader at 546/580 nm (excitation/emission). For PBMC proliferation, cells were plated and activated as above but incubated for only 16 h prior to addition of Alamar Blue. Plates were read after 6 h.

Row | SMILES | outcome | AC50
1 | CCC(C)=NO | inactive | –
2 | COc1ccccc1Oc1c(NS(=O)(=O)c2ccc(C(C)(C)C)cc2)nc(-c2ncccn2)nc1OCCO | inactive | 20 µM (active)
3 | COc1ccc(C(=O)c2ccccc2O)c(O)c1 | inactive | –
4 | Oc1cccc2ccccc12 | inactive | –
5 | Sc1nc2ccccc2s1 | inactive | –
6 | Cc1c(C(N)=O)cc([N+](=O)[O-])cc1[N+](=O)[O-] | inactive | –
7 | C1CN(CCOCCN2CCOCC2)CCO1 | inactive | –
8 | CCC[Si](OC(C)=O)(OC(C)=O)OC(C)=O | inactive | –
9 | CC(C)CC(=O)CC(C)CC(C)C (stereo not drawn) | – | 20 µM (active)
10 | Cc1cc(-n2nc3ccc(Cl)cc3n2)c(O)c(C(C)(C)C)c1 | inactive | –
11 | CCCCC(CC)COC(=O)C=Cc1ccc(OC)cc1 (stereo not drawn) | inactive | –
12 | Cc1cccnc1 | inactive | –
13 | CCCCCCCCCC/C=C/C1CC(=O)OC1=O (stereo not drawn) | inactive | –
14 | CC[N+](CC)(CC(=O)Nc1c(C)cccc1C)Cc1ccccc1 (tested in a mixture with another compound) | inactive | –
15 | O=[N+]([O-])c1cc(S(=O)(=O)Nc2ccccc2)ccc1Nc1ccccc1 | – | 5.29 µM (active) and 5.21 µM (active)
16 | CC(C)C1OCCN1CCOC(=O)NCCCCCCNC(=O)OCCN1CCOC1C(C)C (stereo not drawn) | inactive | –
17 | O=C(C(=O)c1ccccc1)c1ccccc1 | – | 0.048 µM (active)
18 | CC[N+](CC)(CC(=O)Nc1c(C)cccc1C)Cc1ccccc1 | inactive | –
19 | CN(C)Cc1cc(C(C)(C)C)c(O)c(C(C)(C)C)c1 | inactive | –
20 | OC(C(F)(F)F)(C(F)(F)F)C(O)(C(F)(F)F)C(F)(F)F | inactive | –
21 | CCCCCCCCCCCCCCCCCC[N+](C)(C)C | – | 6.82 µM (active)
22 | COc1cc(CNC(=O)CCCC/C=C/C(C)C)ccc1O | – | 14.4 µM (active) and 14 µM (active)
23 | CN(C)c1ccc(C(c2ccccc2)c2ccc(N(C)C)cc2)cc1 | – | 5.54 µM (active)
24 | CCCCCCC(O)CCCCCCCCCCC(=O)OC (stereo not drawn) | – | 3.22 µM (active)
25 | COC(=O)/C=C\C(=O)OC | inactive | –
26 | CN(C)CCC(c1ccc(Cl)cc1)c1ccccn1 (stereo not drawn) | inactive | –
27 | CCCCCCCCCCC1CO1 (stereo not drawn) | inactive | –
